Test [1] has as its target Casein kinase II subunit alpha' (Homo sapiens) (UniProt P19784). Conditions: at 1 µM.
For test [2] the target is unchanged. The following applies: at 10 µM.
In test [3] the target is Dual specificity protein kinase CLK2 (Homo sapiens) (UniProt P49760). Conditions: at 1 µM.
The target is the same in test [4]. The following applies: at 10 µM.
In test [5] the target is Dual specificity protein kinase CLK3 (Homo sapiens) (UniProt P49761). The following applies: at 1 µM.
Test [6] has the same target. Conditions: at 10 µM.
The target in test [7] is Tyrosine-protein kinase CSK (Homo sapiens) (UniProt P41240). The following applies: at 10 µM.
Tyrosine-protein kinase CSK (Homo sapiens), sequence (P41240 2-450 limits assumed): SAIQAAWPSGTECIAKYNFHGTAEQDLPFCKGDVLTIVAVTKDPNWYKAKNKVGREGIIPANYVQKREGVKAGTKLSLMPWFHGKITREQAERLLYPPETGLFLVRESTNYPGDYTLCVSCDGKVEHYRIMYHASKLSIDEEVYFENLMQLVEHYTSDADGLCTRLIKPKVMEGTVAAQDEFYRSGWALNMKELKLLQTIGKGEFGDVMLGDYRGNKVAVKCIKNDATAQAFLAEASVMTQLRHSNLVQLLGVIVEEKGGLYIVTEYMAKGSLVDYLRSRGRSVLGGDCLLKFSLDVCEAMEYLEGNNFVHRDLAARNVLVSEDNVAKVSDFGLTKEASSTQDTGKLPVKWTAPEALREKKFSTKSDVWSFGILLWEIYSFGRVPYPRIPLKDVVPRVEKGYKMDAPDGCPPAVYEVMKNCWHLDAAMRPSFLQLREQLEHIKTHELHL
The target of test [8] is Calcium/calmodulin-dependent protein kinase type 1 (Homo sapiens) (UniProt Q14012). Conditions: at 1 µM.
Calcium/calmodulin-dependent protein kinase type 1 (Homo sapiens), sequence (Q14012 whole entry, looked up): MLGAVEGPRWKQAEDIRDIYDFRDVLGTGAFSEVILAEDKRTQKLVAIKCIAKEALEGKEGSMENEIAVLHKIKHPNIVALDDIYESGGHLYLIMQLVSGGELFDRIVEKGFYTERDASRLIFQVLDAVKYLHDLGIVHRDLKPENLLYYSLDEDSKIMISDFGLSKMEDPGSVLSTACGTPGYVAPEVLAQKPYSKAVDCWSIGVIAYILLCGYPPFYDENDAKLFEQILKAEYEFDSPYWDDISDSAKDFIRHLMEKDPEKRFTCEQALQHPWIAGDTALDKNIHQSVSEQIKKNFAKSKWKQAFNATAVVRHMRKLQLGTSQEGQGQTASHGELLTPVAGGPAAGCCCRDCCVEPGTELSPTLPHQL
Test [9] shares this target. The following applies: at 10 µM.
The target in test [10] is Calcium/calmodulin-dependent protein kinase type II subunit beta (Homo sapiens) (UniProt Q13554). The following applies: at 1 µM.
Calcium/calmodulin-dependent protein kinase type II subunit beta (Homo sapiens), sequence (Q13554 whole entry): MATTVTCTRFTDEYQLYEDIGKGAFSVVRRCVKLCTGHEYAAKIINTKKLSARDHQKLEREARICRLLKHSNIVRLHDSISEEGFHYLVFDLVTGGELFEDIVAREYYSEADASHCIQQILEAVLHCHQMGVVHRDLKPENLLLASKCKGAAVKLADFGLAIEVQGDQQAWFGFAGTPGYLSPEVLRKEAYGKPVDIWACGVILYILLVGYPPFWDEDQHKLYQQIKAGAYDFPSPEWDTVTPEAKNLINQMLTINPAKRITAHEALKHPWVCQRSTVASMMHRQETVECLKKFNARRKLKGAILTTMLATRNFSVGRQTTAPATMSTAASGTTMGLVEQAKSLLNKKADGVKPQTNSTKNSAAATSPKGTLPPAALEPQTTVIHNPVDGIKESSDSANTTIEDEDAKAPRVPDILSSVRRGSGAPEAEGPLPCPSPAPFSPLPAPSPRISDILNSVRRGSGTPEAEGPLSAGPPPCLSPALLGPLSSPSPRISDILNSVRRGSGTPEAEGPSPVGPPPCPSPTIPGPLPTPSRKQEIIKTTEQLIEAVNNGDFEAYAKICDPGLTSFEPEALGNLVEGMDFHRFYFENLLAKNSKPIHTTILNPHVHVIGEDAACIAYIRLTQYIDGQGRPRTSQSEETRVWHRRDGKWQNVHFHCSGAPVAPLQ
For test [11] the target is unchanged. The following applies: at 10 µM.
Test [12] deals with Calcium/calmodulin-dependent protein kinase type II subunit gamma (Homo sapiens) (UniProt Q13555). The following applies: at 1 µM.
Calcium/calmodulin-dependent protein kinase type II subunit gamma (Homo sapiens), sequence (Q13555 whole entry): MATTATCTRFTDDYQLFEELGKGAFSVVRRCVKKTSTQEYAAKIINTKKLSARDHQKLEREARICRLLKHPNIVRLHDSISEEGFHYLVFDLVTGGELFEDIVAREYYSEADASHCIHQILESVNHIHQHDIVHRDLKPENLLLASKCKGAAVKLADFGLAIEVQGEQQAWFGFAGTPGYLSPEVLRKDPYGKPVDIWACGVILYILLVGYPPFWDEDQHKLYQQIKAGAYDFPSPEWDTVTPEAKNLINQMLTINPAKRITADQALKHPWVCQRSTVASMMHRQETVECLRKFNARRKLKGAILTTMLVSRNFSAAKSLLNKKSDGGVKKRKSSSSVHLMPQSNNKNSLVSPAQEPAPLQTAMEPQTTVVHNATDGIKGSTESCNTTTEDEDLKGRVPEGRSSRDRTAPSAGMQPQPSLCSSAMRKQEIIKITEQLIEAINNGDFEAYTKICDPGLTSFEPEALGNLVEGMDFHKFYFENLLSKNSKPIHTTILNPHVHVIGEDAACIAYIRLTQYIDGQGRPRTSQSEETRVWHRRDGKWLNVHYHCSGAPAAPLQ
The target is the same in test [13]. Conditions: at 10 µM.
The target in test [14] is Calcium/calmodulin-dependent protein kinase type II subunit delta (Homo sapiens) (UniProt Q13557). Conditions: at 10 µM.
Calcium/calmodulin-dependent protein kinase type II subunit delta (Homo sapiens), sequence (Q13557 whole entry): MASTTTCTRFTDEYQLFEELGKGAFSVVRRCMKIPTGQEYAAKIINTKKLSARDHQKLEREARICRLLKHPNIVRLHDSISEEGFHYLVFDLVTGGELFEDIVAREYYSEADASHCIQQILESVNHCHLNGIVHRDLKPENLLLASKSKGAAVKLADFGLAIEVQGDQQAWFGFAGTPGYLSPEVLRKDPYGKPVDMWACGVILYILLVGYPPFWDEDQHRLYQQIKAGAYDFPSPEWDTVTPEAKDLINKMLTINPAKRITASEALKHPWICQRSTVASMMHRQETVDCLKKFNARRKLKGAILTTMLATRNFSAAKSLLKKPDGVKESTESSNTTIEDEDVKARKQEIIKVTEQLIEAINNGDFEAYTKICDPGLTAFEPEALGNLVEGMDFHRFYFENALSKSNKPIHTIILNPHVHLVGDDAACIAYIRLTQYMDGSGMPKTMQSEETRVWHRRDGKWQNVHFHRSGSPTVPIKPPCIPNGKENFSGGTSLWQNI
The target in test [15] is T1, Calcium/calmodulin-dependent protein kinase type IV (Homo sapiens) (UniProt Q16566).
T1 sequence (whole entry): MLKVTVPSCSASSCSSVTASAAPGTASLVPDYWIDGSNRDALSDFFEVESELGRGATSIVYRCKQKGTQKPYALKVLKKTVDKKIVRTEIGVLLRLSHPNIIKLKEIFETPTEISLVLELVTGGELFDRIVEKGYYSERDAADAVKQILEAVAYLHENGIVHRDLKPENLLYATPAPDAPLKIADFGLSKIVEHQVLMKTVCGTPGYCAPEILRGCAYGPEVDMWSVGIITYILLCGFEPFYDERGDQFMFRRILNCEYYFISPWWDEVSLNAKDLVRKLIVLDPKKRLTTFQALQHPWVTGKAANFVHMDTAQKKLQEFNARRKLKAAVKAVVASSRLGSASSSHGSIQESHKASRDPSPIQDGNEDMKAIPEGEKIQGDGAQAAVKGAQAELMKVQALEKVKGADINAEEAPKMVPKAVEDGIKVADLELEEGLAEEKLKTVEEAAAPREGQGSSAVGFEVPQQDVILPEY
The following applies: at 1 µM.

Test [16] has as its target T1, Calcium/calmodulin-dependent protein kinase type IV (Homo sapiens). Conditions: at 10 µM.
Test [17] has as its target T2, Casein kinase II (Homo sapiens) (UniProt P67870+P68400+P19784). Conditions: at 1 µM.
Test [18] addresses T2, Casein kinase II (Homo sapiens). Conditions: at 10 µM.
Test [19] concerns the target Tyrosine-protein kinase CSK (Homo sapiens) (UniProt P41240). Conditions: at 1 µM.
Test [20] has as its target Calcium/calmodulin-dependent protein kinase type II subunit delta (Homo sapiens) (UniProt Q13557). The following applies: at 1 µM.

Residual activity data for eight compounds are collected here from ChEMBL document CHEMBL2218924, “A broad activity screen in support of a chemogenomic map for kinase signalling research and drug discovery” (Biochem J, 2013).

Structures are written as SMILES.

Dual specificity protein kinase CLK3 (Homo sapiens), sequence (P49761 whole entry, looked up): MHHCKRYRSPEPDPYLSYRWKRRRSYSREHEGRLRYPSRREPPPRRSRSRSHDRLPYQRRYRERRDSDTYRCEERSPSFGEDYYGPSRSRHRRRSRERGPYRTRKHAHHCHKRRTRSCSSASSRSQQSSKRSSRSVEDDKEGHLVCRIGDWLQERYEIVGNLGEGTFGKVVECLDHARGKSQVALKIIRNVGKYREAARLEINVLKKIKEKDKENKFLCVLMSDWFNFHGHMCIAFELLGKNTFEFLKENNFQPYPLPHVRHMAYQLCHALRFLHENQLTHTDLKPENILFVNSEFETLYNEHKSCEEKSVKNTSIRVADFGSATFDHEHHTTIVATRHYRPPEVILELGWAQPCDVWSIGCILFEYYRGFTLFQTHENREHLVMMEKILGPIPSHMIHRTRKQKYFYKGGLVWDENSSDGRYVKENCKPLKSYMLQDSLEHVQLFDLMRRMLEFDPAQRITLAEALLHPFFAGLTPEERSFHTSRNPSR
Dual specificity protein kinase CLK2 (Homo sapiens), sequence (P49760 whole entry, looked up): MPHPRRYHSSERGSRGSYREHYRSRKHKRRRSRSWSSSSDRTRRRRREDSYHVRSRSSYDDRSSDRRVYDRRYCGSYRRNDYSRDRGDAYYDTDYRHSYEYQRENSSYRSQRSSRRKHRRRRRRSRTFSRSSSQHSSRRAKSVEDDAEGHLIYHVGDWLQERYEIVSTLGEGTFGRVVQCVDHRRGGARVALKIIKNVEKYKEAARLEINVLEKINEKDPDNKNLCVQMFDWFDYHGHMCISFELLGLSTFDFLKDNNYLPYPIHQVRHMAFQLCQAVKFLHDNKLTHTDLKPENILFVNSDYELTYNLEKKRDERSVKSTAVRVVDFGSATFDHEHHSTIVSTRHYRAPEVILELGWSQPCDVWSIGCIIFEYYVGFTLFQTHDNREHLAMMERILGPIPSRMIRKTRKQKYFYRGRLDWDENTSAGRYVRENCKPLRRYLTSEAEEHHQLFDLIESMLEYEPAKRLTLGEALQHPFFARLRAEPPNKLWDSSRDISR
T2 sequence (P19784 whole entry, looked up): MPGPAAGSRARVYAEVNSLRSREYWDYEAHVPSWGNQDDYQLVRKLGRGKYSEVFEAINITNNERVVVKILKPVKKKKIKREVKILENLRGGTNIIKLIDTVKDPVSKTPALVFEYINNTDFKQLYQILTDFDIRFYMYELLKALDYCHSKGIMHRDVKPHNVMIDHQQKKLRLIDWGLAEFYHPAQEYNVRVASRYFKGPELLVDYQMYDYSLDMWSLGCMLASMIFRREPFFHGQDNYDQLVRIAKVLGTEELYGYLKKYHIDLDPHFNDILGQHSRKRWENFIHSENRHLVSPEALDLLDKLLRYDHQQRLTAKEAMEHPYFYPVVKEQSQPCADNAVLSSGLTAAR
T2 sequence (P67870 whole entry, looked up): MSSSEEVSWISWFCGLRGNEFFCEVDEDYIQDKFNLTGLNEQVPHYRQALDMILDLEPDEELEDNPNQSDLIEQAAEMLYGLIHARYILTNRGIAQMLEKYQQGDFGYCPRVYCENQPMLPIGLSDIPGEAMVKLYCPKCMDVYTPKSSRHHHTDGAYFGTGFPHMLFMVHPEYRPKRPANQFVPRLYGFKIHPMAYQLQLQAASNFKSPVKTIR
T2 sequence (P68400 whole entry, looked up): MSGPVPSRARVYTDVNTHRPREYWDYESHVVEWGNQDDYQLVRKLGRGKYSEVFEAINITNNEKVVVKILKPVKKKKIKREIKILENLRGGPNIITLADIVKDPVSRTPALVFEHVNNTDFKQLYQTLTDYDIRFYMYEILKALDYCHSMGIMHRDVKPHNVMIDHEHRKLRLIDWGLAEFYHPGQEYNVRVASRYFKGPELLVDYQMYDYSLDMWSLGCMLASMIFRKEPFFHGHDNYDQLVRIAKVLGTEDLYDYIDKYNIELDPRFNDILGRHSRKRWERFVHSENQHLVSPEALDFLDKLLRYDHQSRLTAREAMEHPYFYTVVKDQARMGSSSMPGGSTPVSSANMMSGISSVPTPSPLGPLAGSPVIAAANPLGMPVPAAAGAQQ
Casein kinase II subunit alpha' (Homo sapiens), sequence (P19784 whole entry, looked up): as the sequence (P19784 whole entry, looked up) above

The residual activity is the signal under treatment as a percentage of the control signal. `CCN(CC)C(=O)c1ccc(Nc2nc(OCC3CCCCC3)c3nc[nH]c3n2)cc1`: the residual activity in test [1] turned out to be 101%; in [2], 75%; in [3] it was 25%; in test [4], 6%; in test [5], 65%; in test [6], 20%. Also, the residual activity in [7] stood at 44%; in [8] it was 70%; in [9], 19%; in [10], 98%; in test [11], 51%; in test [12] it was 102%. The residual activity is 51% in test [13], 49% in test [14], 82% in [15] and 28% in test [16].

`Oc1c2ccccc2c2c3c(cccc13)N=N2`: the residual activity stood at 60% in [17]; 19% in [18]; 59% in test [1]; 18% in test [2]; 36% in test [3]; 21% in test [4]. The residual activity in [5] came out at 72%; in test [6] it was 34%; in test [19], 105%; in [7], 93%; in test [8], 77%; in [9] it was 32%. The residual activity in [12] was determined as 37%; in [13], 8%; in test [20] it was 43%; in [14], 8%; in [15], 73%; in test [16], 24%.

Consider `Cn1cc(/C=C2\C(=O)Nc3ccc(S(N)(=O)=O)cc32)c2ccccc21`, for which the residual activity in test [17] stood at 79%; in test [18] it was 111%; in test [1], 124%; in [2], 80%; in [3] it was 35%; in [4], 14%. For the same compound, the residual activity in [5] is 45%; in [6], -3%; in test [19], 114%; in [7], 92%; in test [8] it was 54%; in test [9] it was 12%. For the same compound, the residual activity in [10] is 65%; in test [11] it was 58%; in [12] it was 23%; in test [13], -1%; in [20], 23%; in test [14] it was 7%. Moreover, the residual activity in test [15] came to 120%; in test [16], 62%.

As for `Nc1nc(Nc2ccc(S(N)(=O)=O)cc2)nn1C(=S)Nc1c(F)cccc1F`, the residual activity in test [17] is 100%; in test [18], 85%; in [1], 95%; in test [2] it was 62%; in test [3], -2%; in test [4] it was 2%. For the same compound, the residual activity in test [5] was -4%; in [6] it was -5%; in test [7] it was 99%; in test [8] it was 66%; in test [9], 17%; in test [10], 5%. In addition, the residual activity in test [11] was -1%; in test [12] it was 2%; in test [13] it was 0%; in [20] it was 0%; in test [14] it was 0%.

Turning to `Cc1ccc(S(=O)(=O)/C=C/C#N)cc1`, the residual activity was determined as 116% in test [17]; 98% in [18]; 114% in [1]; 103% in test [2]; 110% in test [3]; 112% in [4]. The residual activity in test [5] is 96%; in test [6], 96%; in [19], 116%; in test [7], 105%; in test [8] it was 95%; in test [9] it was 77%. Further, the residual activity amounted to 101% in [10]; 88% in test [11]; 103% in test [12]; 94% in test [13]; 104% in [20]; 107% in test [14]. Besides, the residual activity stood at 108% in test [15] and 86% in test [16].

In the case of `c1ccc2c(-c3ccncc3)c[nH]c2c1`, the residual activity was found to be 78% in test [17]; 95% in test [18]; 90% in [2]; 112% in test [3]; 85% in [4]; 87% in test [5]. Also, the residual activity in test [6] is 108%; in test [8], 106%; in test [9], 84%; in test [10], 47%; in test [11] it was 10%; in [12] it was 79%. Besides, the results for the residual activity in [13], in test [14] and in test [16] were 26%, 30% and 90%, respectively.

Take `N#CC(C#N)=C(N)/C(C#N)=C/c1ccc(O)cc1`: the residual activity stood at 91% in [17]; 85% in test [18]; 120% in test [1]; 86% in test [2]; 87% in [5]; 126% in test [6]. For the same compound, the residual activity in test [10] stood at 96%; in test [11], 90%; in test [12], 116%; in test [13], 95%.

On to `c1ccc(-c2n[nH]cc2-c2ccnc3ccccc23)nc1`, for which the residual activity in test [17] was determined as 104%; in test [18], 105%; in [4], 86%; in test [5], 86%; in test [6], 132%; in test [9], 83%. The residual activity worked out at 96% in test [10]; 68% in test [11]; 94% in test [12]; 69% in test [13]; 96% in test [20]; 80% in test [14]. In addition, the residual activity amounted to 139% in test [15] and 78% in [16].
